Hits are enriched below; roughly 22% of the tested compounds scored in any of these assays.
Pf growth 48h = Primary qHTS for delayed death inhibitors of the malarial parasite plastid, 48 hour incubation; P. falciparum luciferase growth in erythrocytes, 48 h; Potency, µM (top dose mostly 28.7 µM), for the others: top-dose activity change, negative = inhibition, actives largely listed as inhibitors; actives 5.9% (n = 310,000); further: potency means the concentration at half of the fitted maximal effect; on the % scale 0 is the no-effect control and ±100 the full control effect
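Growth was read as firefly luciferase luminescence after a 48 h, 37 C, 5% CO2 exposure of compounds to reporter-bearing P. falciparum cultures (0.1% parasitemia, 2% hematocrit final) in Albumax-supplemented RPMI 1640.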
LmPK inh = qHTS Assay for Inhibitors of Leishmania Mexicana Pyruvate Kinase (LmPK) | actives 0.37% (n = 290,000) | purified LmPK, Kinase-Glo ATP luminescence, 1 h | Potency, µM (titrated, usually from 57.5 µM), for the others: at the top dose activity change, negative = inhibition, usual class: inhibitors | AID 1721, 2009 | Q27686; further: potency means the concentration at half of the fitted maximal effect; on the % scale 0 is the no-effect control and ±100 the full control effect
Target sequence (Q27686 whole entry, looked up): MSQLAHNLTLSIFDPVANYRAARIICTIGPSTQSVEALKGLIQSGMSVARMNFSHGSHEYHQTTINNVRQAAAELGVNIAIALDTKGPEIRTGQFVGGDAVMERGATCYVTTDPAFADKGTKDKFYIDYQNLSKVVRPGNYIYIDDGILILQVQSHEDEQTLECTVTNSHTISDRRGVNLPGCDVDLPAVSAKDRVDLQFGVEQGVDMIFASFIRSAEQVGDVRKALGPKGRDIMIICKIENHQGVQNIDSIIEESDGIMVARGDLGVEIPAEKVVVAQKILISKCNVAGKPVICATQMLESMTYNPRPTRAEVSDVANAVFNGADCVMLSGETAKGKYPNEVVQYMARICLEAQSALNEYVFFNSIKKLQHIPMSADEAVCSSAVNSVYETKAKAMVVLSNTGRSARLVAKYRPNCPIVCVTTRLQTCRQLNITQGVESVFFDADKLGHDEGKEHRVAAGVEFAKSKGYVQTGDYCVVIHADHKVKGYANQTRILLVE
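Kinase-Glo luminescence read after 1 h RT reaction of 0.1 nM LmPK with 0.5 mM PEP and 0.1 mM ADP. Activity scaled between uninhibited and enzyme-free controls.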
CHX counter = Cycloheximide Counterscreen for Small Molecule Inhibitors of Shiga Toxin; cell reporter, cycloheximide protein synthesis inhibition counterscreen; max response, %; AID 2314, 2010; actives 12% (n = 300,000); in the data active means max response mostly above about 13%, no sharp cut-off; inactive means mostly below about 14%; further: read at 38.3 µM for the half of the compounds with a filed dose; 0% is about no effect
Shiga inhibitor = A qHTS for Small Molecule Inhibitors of Shiga Toxin; AID 2315, 2010; inhibition, % at 38.7 µM; Vero cells, Shiga toxin protein synthesis inhibition reporter; actives 9.2% (n = 290,000); in the data active means inhibition mostly above about 28%, no sharp cut-off; inactive means mostly below about 43%; further: 0% is about no effect
Pf growth 96h = Primary qHTS for delayed death inhibitors of the malarial parasite plastid, 96 hour incubation. actives 6.9% (n = 320,000). P. falciparum luciferase reporter growth, 96 h. AID 504834, 2011. Potency, µM (highest dose often 28.7 µM), for the others: at the highest dose activity change, negative = inhibition, hits mostly inhibitors; further: potency means the concentration at half of the fitted maximal effect; on the % scale 0 is the no-effect control and ±100 the full control effect
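P. falciparum expressing integrated firefly luciferase grown in erythrocytes (2% hematocrit, 0.05% parasitemia final) with compounds for 96 hours at 37 C, 5% CO2. Growth inhibition read as loss of luminescence after adding luciferase detection reagent.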
Numbers without * were called inactive; ? = inconclusive; . = not tested or not shown; [ ] = dose if it differs, or a comment. Unless noted, the call rests on the fitted dose curve; in most records, active means well fitted inhibition curve with a large enough effect; inconclusive means small, poorly fitted or top-dose-only effect, or another doubt; inactive means no such curve, though single readings can be large or run the other way.

SMILES	Pf growth 48h	LmPK inh	CHX counter	Shiga inhibitor	Pf growth 96h
O=C(NNC(=O)c1cc2cc(OC(F)(F)F)ccc2[nH]1)c1cccc(C(F)(F)F)c1	16.8%	10.2%	-1.4	-7.8	59.5%
Cc1onc(-c2ccccc2)c1C(=O)N/N=C/c1cc2c(cc1Cl)OCO2	9.0%	4.2%	-1.0	9.7	51.3%
CC(C)c1cccc(C2=CC(=O)C[C@H](c3ccc(F)cc3)C2)c1	1.65µM*	.	.	.	2.33µM*
Cc1cc(C(=O)Nc2c(C)n(C)n(-c3ccccc3)c2=O)on1	.	-1.0%	-7.0	-13.9	4.65µM*
CCOC(=O)C(Cc1ccccc1)NC(=O)Cn1nnc(-c2ccc(SC)cc2)n1 (configuration not stated)	-10.3%	-5.5%	-2.1	-8.1	?
O=c1/c(=C/c2ccc(O)c([N+](=O)[O-])c2)sc2nc3ccccc3n12	10.8%	-5.6%	32.5*	94.3*	?
Cn1c(CS(=O)Cc2c(Cl)cccc2Cl)nnc1SCc1c(Cl)cccc1Cl (configuration not stated)	?	5.2%	-0.9	6.6	4.65µM*
CN1CCN(c2cccc3c2C(=O)c2ccccc2C3=O)CC1	?	-5.3%	36.5*	47.2*	-9.6%
CCCCCN(C(=O)NC(=O)Nc1ccc(C)cc1)S(=O)(=O)c1ccccc1	26.1%	0.9%	19.8*	2.9	61.2%
CCN1CCN(c2ccc(Nc3ccnc4ccccc34)cc2)CC1	0.66µM*	.	.	.	?
O=C(CN(Cc1ccc(F)cc1)S(=O)(=O)c1ccc(S(=O)(=O)N2CCOCC2)cc1)Nc1ccccc1	?	-5.1%	-0.4	-8.2	?
NC(=O)Cn1nnc(-c2ccc(NC(=O)c3ccc(F)cc3)cc2)n1	20.2%	-2.8%	27.3*	70.0*	?
O=C(NCCCN1CCCC1=O)c1cccc(NS(=O)(=O)c2ccccc2)c1	2.5%	.	.	.	?
O=C(CCNS(=O)(=O)c1ccc2[nH]c(=O)oc2c1)NCc1ccccc1	7.1%	-12.2%	-8.5	-8.3	11.7µM*
COc1ccc(NS(=O)(=O)c2cc(NC(=O)CCNC(C)=O)ccc2N2CCOCC2)cc1	6.6%	.	.	.	1.5%
COc1cccc(C(=O)Nc2ccc(C)cc2)c1	132.6%	?	30.0*	88.3*	?
Cc1ccc(CN2CCSc3ccc(C(=O)NCCCN4CCN(C)CC4)cc32)cc1	14.7µM*	11.6%	1.1	-7.3	?
COc1ccc(C2/C=C\CN(C(=O)c3ccc(C)cc3)[C@H](Cc3ccccc3)C(=O)N2Cc2ccc(F)cc2)cc1 (some centres not stated)	4.15µM*	2.5%	-1.8	1.4	4.15µM*
CCc1cc2c(=O)c(-c3nc(C)cs3)coc2cc1OC(C)C(=O)NCCO (configuration not stated)	9.3%	8.0%	-4.7	1.9	-28.3%
Cc1cc(/C=C(/C#N)c2cccc(F)c2)c(C)n1-c1cccnc1	?	1.7%	44.6*	58.9*	.
CC(CN1CCCC1)OC(=O)c1ccc(Br)cc1 (configuration not stated)	-25.7%[0.00184 µM]	2.3%	-3.4	-4.7	7.9%
C/C(CC(=O)Nc1ccc(Cl)c(C(F)(F)F)c1)=N\NC(=O)c1cc2ccccc2cc1O	?	-2.3%	12.7*	-7.1	?
CCOC(=O)CNc1nc(Cl)nc(N2CCCCC2)n1	6.7%	-1.0%	12.3*	61.2	7.5%
CCCCNC(=O)c1nn2c(C(F)(F)F)cc(-c3ccc(OC)cc3)nc2c1Br	4.9%	-0.9%	-2.0	-4.7	?
CC(C)CN(C(=O)c1ccc(Br)o1)C1CCS(=O)(=O)C1 (configuration not stated)	3.8%	.	.	.	25.6%
SMILES	Pf growth 48h	LmPK inh	CHX counter	Shiga inhibitor	Pf growth 96h
Cc1ccccc1OCC(=O)Nc1cccc2nsnc12	136.9%	3.1%	-2.1	1.5	?
S=c1[nH]nc(-c2cccnc2)n1/N=C/c1ccccc1	3.8%	9.8%	-1.7	11.4	-1.7%
CCSc1nc2ccccc2n1CC(=O)N1CCCCC1	2.8%	-4.9%	6.8	-26.0	47.5%
Cc1nc2cc(NS(=O)(=O)c3ccccc3)ccc2n1C	0.6%	-0.8%	15.2	-9.9	?
O=C(Cc1ccccc1)Nc1sc2c(c1C(=O)Nc1ccc(Br)cc1)CCCC2	.	.	-4.9	-3.5	.
Cc1cc(NC(=O)c2cc(-c3ccc(O)cc3)on2)no1	85.0%	1.0%	42.2*	92.6*	58.1%
